± gives the standard deviation.
tested on: MILI (PIWIL2) piRISC loaded with L1MC piRNA (26 nt); assay: pre-steady-state target cleavage rate (min^-1); guide: L1MC piRNA 5'p-UAACUAAAUACUAUGCAAGCUGUAGG; MIWI and MILI are mouse PIWI proteins and EfPiwi is from a freshwater sponge; tags in brackets are library labels; higher = faster piRNA-guided slicing of the target; settings: auxiliary factor: 500 nM mouse GTSF1
In short: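 The pre-steady-state cleavage rate was obtained by Cleave-'n-Seq with a burst-and-steady-state fit. A transcribed, DNA-blocked target RNA library (0.1 nM) was mixed with 1 nM active affinity-purified piRISC carrying one synthetic guide, with or without 500 nM GTSF1 partner protein, in HEPES–potassium acetate buffer at 33 °C for 0–8 or 0–960 min. Uncleaved targets were sequenced and normalised to depth and to weakly complementary targets, with three trials pooled and k3 capped at 0.0001 min^-1.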

Point of comparison: UCCUCCAUCAGCUUGCAUAGUAUUUAGUUA, “pre-steady-state target cleavage rate” value 0.248 ± 0.018. Against it:
- UCCUGGUACACCUUGCAUAGUAAUUAGUUA — higher, 0.491 ± 0.14
- UCCUGGUAGAGCUUGCAUAGUAUUUUGUUA — lower, 0.143 ± 0.03
- UCCUGCUACAGCUUGCAUAGUAUAAAGUUA — lower, 0.198 ± 0.025
- UCCUGCUACAGCUUGCAUAGUAGUUAGUUA — lower, 0.127 ± 0.03
- UCCUGCUACAGCUUACAUAGUAUUUAGUUA — within error, 0.274 ± 0.026
- UCCUGGAUCAGCUUGCAUAGUAUUUACAAA — lower, 0.105 ± 0.021
- UCCUGGAUGUCGAUGCAUAGUAUUUAGUAA — lower, 0.108 ± 0.015
- UCCUGGAACAGCUUACAUAGUAUUUAGUUA — within error, 0.223 ± 0.018
- UCCUGGAUGUGCUUAGCAUAGUAUUUAGUUA — lower, 0.124 ± 0.015
- UCCUGGAUGUGCUUGCAUAGUAUUUAGUAA — within error, 0.246 ± 0.031
- UCCUGCUACUCCUUGCAUAGUAUUUAGUAA — lower, 0.188 ± 0.023
- UCCUCCUUCAGCAUGCAUAGUAUUUAGUUA — within error, 0.265 ± 0.017
- UCCUGCUACACCUUGCAUAGUAUUUAGUAA — lower, 0.192 ± 0.035
- UCCUGGAUCAGCUUGCAAUGUAUUUAGUUA — lower, 0.0475 ± 0.011
- UCCUGGUACAGCAUGCAUAGUAUUUAGAUA — lower, 0.137 ± 0.025
- UCCUGGUACAGCUUACAUAGUAUUUAGUUA — within error, 0.213 ± 0.02
- UCCUGGAUCAAGCUUGCAUAGUAUUUAGUUA — within error, 0.237 ± 0.018
- UCCUGGAUGACGCUUGCAUAGUAUUUAGUUA — within error, 0.211 ± 0.022
- UCCUGGAACAGCUCGCAUAGUAUUUAGUUA — within error, 0.256 ± 0.012
- UCCUGCUUCAGCUUGCAUAGUAUUUAGAUA — lower, 0.165 ± 0.025
- UCCUGGAUGUGCUUGCCUAGUAUUUAGUUA — lower, 0.0942 ± 0.011
- UCCUCCUACAGCUUGCAUAGAUAUUUAGUUA — lower, 0.0178 ± 0.0058
- UCCUGGUACAGUUUGCAUAGUAUUUAGUUA — within error, 0.254 ± 0.02
- UCCUGGAUCAGCUUCCAAAGUAUUUAGUUA — lower, 0.0704 ± 0.0082
- UCCUGCUACAGCUUGCAUAGUUAUUAGUUA — lower, 0.0372 ± 0.013
- UCCUGGUACAGCUUGGAUAGUAUAUAGUUA — within error, 0.316 ± 0.065
- UCCUGGAACAGCUUGCCUAGUAUUUAGUUA — the same, 0.248 ± 0.015
- UCCUGCUACAGCAUGCAUAGUAUUUAGUAA — within error, 0.277 ± 0.03
- UCCUCCUACAGCUUGCUUAGUAUUUAGUUA — within error, 0.275 ± 0.015
- UCCUGCUACAGGUUGCAUACUAUUUAGUUA — lower, 0.0385 ± 0.0068
- UCCUCGAUCAGCUUGCAUAGUAUUUAGUUA — higher, 0.316 ± 0.017
- UCCUCCAACAGCUAGCAUAGUAUUUAGUUA — within error, 0.25 ± 0.017
- UCCUGGAACAGCUUGCUUAGUAUUUAGUUA — within error, 0.264 ± 0.01
- UCCUGAUACAGCUUGCAUAGUAUUUAGUUA — within error, 0.269 ± 0.02
- UCCUGGAACAGCUUGCAUAGAAUUUAGUUA — lower, 0.0554 ± 0.01
- UCCUGGUACAGCUAGCAAAGUAUUUAGUUA — lower, 0.102 ± 0.013
- UCCUGGAACAGCAUGCAUAGUAUUAAGUUA — within error, 0.219 ± 0.027
- UCCUGGAACAGCUUGCAUAGUAUUUAGUAUA — within error, 0.273 ± 0.027
- UCCUCCUACAGGUUGCAUAGUAUUAAGUUA — within error, 0.212 ± 0.027

same assay, conditions: auxiliary factor: none (no GTSF1)

Point of comparison: UCCUGGAUGUGCUUGCAUAGUAUUUAGUAA, “pre-steady-state target cleavage rate” value 0.00665 ± 0.0025. Against it:
- UCCUGGUACACCUUGCAUAGUAAUUAGUUA — within error, 0.00374 ± 0.0032
- UCCUGGUAGAGCUUGCAUAGUAUUUUGUUA — within error, 0.00365 ± 0.003
- UCCUGCUACAGCUUGCAUAGUAUAAAGUUA — within error, 0.00349 ± 0.0022
- UCCUGCUACAGCUUGCAUAGUAGUUAGUUA — within error, 0.00253 ± 0.0025
- UCCUGCUACAGCUUACAUAGUAUUUAGUUA — within error, 0.00609 ± 0.0025
- UCCUGGAUCAGCUUGCAUAGUAUUUACAAA — within error, 0.00255 ± 0.0024
- UCCUGGAUGUCGAUGCAUAGUAUUUAGUAA — within error, 0.00268 ± 0.0024
- UCCUGGAACAGCUUACAUAGUAUUUAGUUA — within error, 0.00953 ± 0.0027
- UCCUGGAUGUGCUUAGCAUAGUAUUUAGUUA — within error, 0.00625 ± 0.0028
- UCCUGCUACUCCUUGCAUAGUAUUUAGUAA — within error, 0.00412 ± 0.002
- UCCUCCAUCAGCUUGCAUAGUAUUUAGUUA — within error, 0.00673 ± 0.002
- UCCUCCUUCAGCAUGCAUAGUAUUUAGUUA — within error, 0.00701 ± 0.0018
- UCCUGCUACACCUUGCAUAGUAUUUAGUAA — within error, 0.00445 ± 0.0026
- UCCUGGAUCAGCUUGCAAUGUAUUUAGUUA — within error, 0.00413 ± 0.0025
- UCCUGGUACAGCAUGCAUAGUAUUUAGAUA — within error, 0.00437 ± 0.0029
- UCCUGGUACAGCUUACAUAGUAUUUAGUUA — within error, 0.00894 ± 0.0027
- UCCUGGAUCAAGCUUGCAUAGUAUUUAGUUA — within error, 0.0103 ± 0.0028
- UCCUGGAUGACGCUUGCAUAGUAUUUAGUUA — within error, 0.00493 ± 0.0037
- UCCUGGAACAGCUCGCAUAGUAUUUAGUUA — within error, 0.00773 ± 0.0031
- UCCUGCUUCAGCUUGCAUAGUAUUUAGAUA — within error, 0.00373 ± 0.002
- UCCUGGAUGUGCUUGCCUAGUAUUUAGUUA — within error, 0.012 ± 0.003
- UCCUCCUACAGCUUGCAUAGAUAUUUAGUUA — within error, 0.00345 ± 0.0022
- UCCUGGUACAGUUUGCAUAGUAUUUAGUUA — higher, 0.0161 ± 0.005
- UCCUGGAUCAGCUUCCAAAGUAUUUAGUUA — within error, 0.00341 ± 0.0024
- UCCUGCUACAGCUUGCAUAGUUAUUAGUUA — within error, 0.00337 ± 0.002
- UCCUGGUACAGCUUGGAUAGUAUAUAGUUA — within error, 0.0066 ± 0.0032
- UCCUGGAACAGCUUGCCUAGUAUUUAGUUA — within error, 0.00673 ± 0.0024
- UCCUGCUACAGCAUGCAUAGUAUUUAGUAA — within error, 0.00478 ± 0.0028
- UCCUCCUACAGCUUGCUUAGUAUUUAGUUA — within error, 0.00811 ± 0.0021
- UCCUGCUACAGGUUGCAUACUAUUUAGUUA — within error, 0.00412 ± 0.002
- UCCUCGAUCAGCUUGCAUAGUAUUUAGUUA — within error, 0.0102 ± 0.0027
- UCCUCCAACAGCUAGCAUAGUAUUUAGUUA — within error, 0.00537 ± 0.0023
- UCCUGGAACAGCUUGCUUAGUAUUUAGUUA — within error, 0.00723 ± 0.0021
- UCCUGAUACAGCUUGCAUAGUAUUUAGUUA — within error, 0.00917 ± 0.0027
- UCCUGGAACAGCUUGCAUAGAAUUUAGUUA — within error, 0.00299 ± 0.0027
- UCCUGGUACAGCUAGCAAAGUAUUUAGUUA — higher, 0.0127 ± 0.0033
- UCCUGGAACAGCAUGCAUAGUAUUAAGUUA — within error, 0.00548 ± 0.0019
- UCCUGGAACAGCUUGCAUAGUAUUUAGUAUA — within error, 0.00406 ± 0.0038
- UCCUCCUACAGGUUGCAUAGUAUUAAGUUA — within error, 0.00545 ± 0.0022

— the supplement of paper PMC10338343
